Consider 20 compounds from PubChem BioAssay (EPA / NIEHS).

Read-out in assay [1]: E-selectin (Homo sapiens) (UniProt P16581)
The experiment in a line: BSK_SAg_Eselectin: BioMAP Diversity Plus: SAg Assay for Eselectin Biomarker Activity (AID 2283091). The note with it: primary human HUVEC with PBMC; actives raise or lower the signal. The essentials: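 E-selectin ELISA readout at 24 h post-dosing in human umbilical vein endothelial cell/PBMC co-culture; gain or loss of signal fitted relative to DMSO baseline.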

Read-out in assay [2]: Monokine induced gamma interferon (MIG), CXCL9 (gene 4283)
Description: BSK_SAg_MIG: BioMAP Diversity Plus: SAg Assay for Monokine induced gamma interferon (MIG) Biomarker Activity (AID 2283092). The note with it: primary human HUVEC with PBMC; actives raise or lower the signal. Put shortly: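 ELISA readout of MIG/CXCL9; primary human umbilical vein endothelial cells co-cultured with peripheral blood mononuclear cells; 24 h post-dose; gain/loss fit vs DMSO baseline.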

Assay [3] in a line: BSK_SAg_PBMCCytotoxicity: PBMC Cytotoxicity Assessment in the BioMAP Diversity Plus: SAg Assay (AID 2283093).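 Also: PBMC viability measured as Alamar Blue reduction fluorescence at 546/580 nm; fitted both ways against DMSO so a hit may be loss or gain of signal.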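 As to AC50: PBMC superantigen activated with SEB plus TSST-1 one hour after compound addition.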 The note with it: primary human HUVEC with PBMC. Put shortly: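 Alamar Blue reduction (6 h, 546/580 nm) reports PBMC cytotoxicity after 90 h superantigen activation (SEB, TSST-1; 20 ng/mL final each) with 1 h compound pre-treatment. Gain or loss of signal fitted versus DMSO.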

Read-out in assay [4]: Interleukin-8 (IL8), CXCL8 (gene 3576)
The experiment in a line: BSK_SAg_IL8: BioMAP Diversity Plus: SAg Assay for Interleukin-8 (IL8) Biomarker Activity (AID 2283094). The note with it: primary human HUVEC with PBMC; actives raise or lower the signal. Put shortly: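 Chemicals were dosed onto a human endothelial–PBMC co-culture, and IL-8 was quantified by ELISA after 24 h. Both increases and decreases were fitted relative to DMSO.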

A short description of assay [5]: BSK_SAg_Proliferation: Cell Proliferation Assessment in the BioMAP Diversity Plus: SAg Assay (AID 2283095).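 Also: relative cell number as total protein by SRB absorbance in sub-confluent culture.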 The note with it: primary human HUVEC with PBMC. The essentials:
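Absorbance of sulforhodamine B at 560 nm reports total protein in a human vascular endothelial/PBMC co-culture after 96 h chemical exposure. Gain or loss of signal is fitted in both directions against DMSO.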

Assay [6] is described as follows: BSK_SAg_SRB: Viability Assessment in the BioMAP Diversity Plus: SAg Assay (AID 2283096).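 Also: cells read one day after compound addition; hits may be either gain or loss of signal compared with DMSO.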 The note with it: primary human HUVEC with PBMC. Put shortly:
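This overt-cytotoxicity endpoint quantifies protein in human endothelial/PBMC co-cultures at 24 h using SRB absorbance (560 nm) after trichloroacetic acid fixation. Values reflect signal change from the DMSO negative control, fitted bidirectionally.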

Assay [7] addresses Cytochrome P450 2C19 (Homo sapiens) (UniProt P33261). The experiment in a line: NVS_ADME_hCYP2C19: NovaScreen (NVS) CYP450-related Enzyme Activity (ADME) Assay for human CYP2C19 (AID 2283113; active = hit-call score of the fitted dose curve at least 0.9, where 1 is the maximum;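 as to AC50: potency for inhibition seen as loss of fluorescent signal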). The essentials: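 Recombinant insect-cell-expressed enzyme, fluorescent substrate, 1 h after chemical addition, fluorescence intensity. Baseline = acetonitrile vehicle; activity scored as signal loss. Primary HTS single concentration 10 uM, duplicate; actives retested in concentration series.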

The target of assay [8] is human CYP19A1, CYP19A1 (gene 1588) (UniProt P11511). The experiment in a line: NVS_ADME_hCYP19A1: NovaScreen (NVS) CYP450-related Enzyme Activity (ADME) Assay for human CYP19A1 (AID 2283098; active = hit-call score of the fitted dose curve at least 0.9, where 1 is the maximum). The essentials:
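Compounds were first screened at 10 uM in duplicate against purified enzyme, with a fluorogenic substrate and fluorescence intensity detection after 0.5 h. Inhibition appears as reduced signal against acetonitrile control.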

Assay [9] concerns the target human Caspase 5 (CASP5), CASP5 (gene 838) (UniProt P51878). Description: NVS_ENZ_hCASP5: NovaScreen (NVS) Enzymatic Assay for human Caspase 5 (CASP5) (AID 2283137; active = hit-call score of the fitted dose curve at least 0.9, where 1 is the maximum). The essentials: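 Chemicals were first tested in duplicate at 25 uM against recombinant caspase 5 from E. coli. Activity was read by fluorescence intensity 2 hours after dosing. Those passing a preset inhibition threshold were retested in singleton concentration-response up to 50 uM.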

The target of assay [10] is human CYP1A2, CYP1A2 (gene 1544) (UniProt P05177). The experiment in a line: NVS_ADME_hCYP1A2: NovaScreen (NVS) CYP450-related Enzyme Activity (ADME) Assay for human CYP1A2 (AID 2283102; active = hit-call score of the fitted dose curve at least 0.9, where 1 is the maximum;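 as to AC50: potency for inhibition since loss of fluorescence marks reduced CYP1A2 activity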). The essentials: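 Fluorescence-intensity enzyme activity read-out, taken 0.5 h post-dosing, using insect-cell-derived recombinant CYP1A2 and specific fluorescent substrate. Acetonitrile served as negative control/baseline. Single-concentration duplicate screen at 10 uM, then concentration-response follow-up.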
Sequence of human CYP1A2, CYP1A2 (gene 1544) (P05177 whole entry, looked up): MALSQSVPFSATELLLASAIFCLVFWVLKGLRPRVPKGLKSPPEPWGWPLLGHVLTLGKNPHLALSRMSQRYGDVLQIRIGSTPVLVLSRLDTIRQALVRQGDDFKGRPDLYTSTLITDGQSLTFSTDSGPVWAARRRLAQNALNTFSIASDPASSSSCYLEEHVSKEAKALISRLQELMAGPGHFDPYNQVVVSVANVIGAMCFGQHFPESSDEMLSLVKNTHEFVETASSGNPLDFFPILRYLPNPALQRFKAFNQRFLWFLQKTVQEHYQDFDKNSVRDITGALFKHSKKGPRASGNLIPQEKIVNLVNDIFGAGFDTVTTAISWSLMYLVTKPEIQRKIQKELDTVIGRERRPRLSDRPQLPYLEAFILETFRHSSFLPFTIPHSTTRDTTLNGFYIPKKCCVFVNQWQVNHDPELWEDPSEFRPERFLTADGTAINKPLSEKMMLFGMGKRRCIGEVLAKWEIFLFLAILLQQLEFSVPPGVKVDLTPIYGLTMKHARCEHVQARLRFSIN

The target in assay [11] is human CYP2A6, CYP2A6 (gene 1548) (UniProt P11509). Description: NVS_ADME_hCYP2A6: NovaScreen (NVS) CYP450-related Enzyme Activity (ADME) Assay for human CYP2A6 (AID 2283099; active = hit-call score of the fitted dose curve at least 0.9, where 1 is the maximum). The essentials:
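Insect-cell-expressed human CYP2A6 enzyme activity measured by fluorescence intensity 0.5 hour post-dosing. Compounds screened at 10 uM in duplicate, then hits tested singly in concentration series (max 20 uM); acetonitrile baseline.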

For assay [12], the target named is human CYP2B6, CYP2B6 (gene 1555) (UniProt P20813). Description: NVS_ADME_hCYP2B6: NovaScreen (NVS) CYP450-related Enzyme Activity (ADME) Assay for human CYP2B6 (AID 2283101; active = hit-call score of the fitted dose curve at least 0.9, where 1 is the maximum). The essentials: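 Fluorescence-based enzyme activity of recombinant human CYP2B6, measured 1 h post-dose against acetonitrile vehicle baseline. Screened at a single concentration of 10 uM in duplicate before concentration-response follow-up.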
Sequence of human CYP2B6, CYP2B6 (gene 1555) (P20813 whole entry, looked up): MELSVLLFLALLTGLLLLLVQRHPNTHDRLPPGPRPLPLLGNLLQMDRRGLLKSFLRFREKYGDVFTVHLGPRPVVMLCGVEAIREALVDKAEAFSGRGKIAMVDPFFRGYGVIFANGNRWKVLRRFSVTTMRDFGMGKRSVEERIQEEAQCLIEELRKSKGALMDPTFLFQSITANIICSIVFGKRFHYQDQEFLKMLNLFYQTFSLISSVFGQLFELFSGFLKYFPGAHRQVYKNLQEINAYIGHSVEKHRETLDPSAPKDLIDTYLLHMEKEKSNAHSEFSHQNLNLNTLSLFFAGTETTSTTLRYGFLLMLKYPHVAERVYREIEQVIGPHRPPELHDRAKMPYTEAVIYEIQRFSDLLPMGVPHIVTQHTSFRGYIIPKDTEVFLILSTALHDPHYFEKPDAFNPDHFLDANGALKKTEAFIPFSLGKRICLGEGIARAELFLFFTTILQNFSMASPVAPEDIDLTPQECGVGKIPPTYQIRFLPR

Assay [13] deals with human AKT serine/threonine Kinase 1 (AKT1), AKT1 (gene 207) (UniProt P31749). The experiment in a line: NVS_ENZ_hAKT1: NovaScreen (NVS) Enzymatic Assay for human AKT serine/threonine Kinase 1 (AKT1) (AID 2283138; active = hit-call score of the fitted dose curve at least 0.9, where 1 is the maximum). The essentials:
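Compounds were first tested in duplicate at 25 uM, and those passing a threshold such as 30% inhibition were run in concentration-response to a maximum of 50 uM. Enzyme activity was measured after 1 h by fluorescence following substrate/product mobility-shift separation.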

In assay [14] the target is human Beta-secretase (BACE), BACE1 (gene 23621) (UniProt P56817). Description: NVS_ENZ_hBACE: NovaScreen (NVS) Enzymatic Assay for human Beta-secretase (BACE) (AID 2283140; active = hit-call score of the fitted dose curve at least 0.9, where 1 is the maximum;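 also: hits are inhibitors that reduce fluorescent substrate signal versus DMSO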). Put shortly:
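Fluorescence intensity read-out of protease activity defines this endpoint; signal loss relative to DMSO baseline marks inhibition. Recombinant enzyme from SF9 cells, cell-free format, 1 h exposure. Single-concentration duplicate screen (25 uM) precedes concentration-series follow-up.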

In assay [15] the target is human CYP1A1, CYP1A1 (gene 1543) (UniProt P04798). The experiment in a line: NVS_ADME_hCYP1A1: NovaScreen (NVS) CYP450-related Enzyme Activity (ADME) Assay for human CYP1A1 (AID 2283100; active = hit-call score of the fitted dose curve at least 0.9, where 1 is the maximum). The essentials: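 Read-out: fluorescence intensity from enzymatic turnover of substrate by recombinant CYP1A1, loss of signal indicating inhibition. Incubation 1 h post-dose. Primary single-point 10 uM in duplicate; actives rerun singly with top concentration 20 uM.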

For assay [16], the target named is Cytochrome P450 3A4 (Homo sapiens) (UniProt P08684). The experiment in a line: NVS_ADME_hCYP3A4: NovaScreen (NVS) CYP450-related Enzyme Activity (ADME) Assay for human CYP3A4 (AID 2283110; active = hit-call score of the fitted dose curve at least 0.9, where 1 is the maximum). The essentials:
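Activity is derived from decreased fluorescence intensity relative to acetonitrile, measured 0.33 hour after dosing insect-cell-expressed CYP3A4 in a cell-free format. Screening used 10 uM in duplicate before concentration-response follow-up.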

Assay [17] concerns the target human CYP2C9, CYP2C9 (gene 1559) (UniProt P11712). Description: NVS_ADME_hCYP2C9: NovaScreen (NVS) CYP450-related Enzyme Activity (ADME) Assay for human CYP2C9 (AID 2283108; active = hit-call score of the fitted dose curve at least 0.9, where 1 is the maximum). The essentials: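 Cell-free assay of recombinant human CYP2C9 produced in Sf9 cells, with enzyme activity read by fluorescence intensity 0.75 h after compound addition. Loss of signal versus an acetonitrile negative control indicates inhibition. Primary screen used 10 uM in duplicate; actives were retested in concentration series.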

The target in assay [18] is Caspase-3 (Homo sapiens) (UniProt P42574). The experiment in a line: NVS_ENZ_hCASP3: NovaScreen (NVS) Enzymatic Assay for human Caspase 3 (CASP3) (AID 2283139; active = hit-call score of the fitted dose curve at least 0.9, where 1 is the maximum). The essentials:
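Single-concentration screening at 25 uM in duplicate, with concentration-response follow-up to a 50 uM maximum for chemicals passing the threshold. Caspase-3 (human, E. coli-expressed) activity was read as substrate fluorescence after 1 h, with loss of signal relative to DMSO.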

Inconclusive results are not listed. Active and inactive are the calls of the source. The calls were made as follows, unless noted: active = hit-call score of the fitted dose curve at least 0.9, where 1 is the maximum; inactive = score below 0.9.

Sequence of human CYP2A6, CYP2A6 (gene 1548) (P11509 whole entry, looked up): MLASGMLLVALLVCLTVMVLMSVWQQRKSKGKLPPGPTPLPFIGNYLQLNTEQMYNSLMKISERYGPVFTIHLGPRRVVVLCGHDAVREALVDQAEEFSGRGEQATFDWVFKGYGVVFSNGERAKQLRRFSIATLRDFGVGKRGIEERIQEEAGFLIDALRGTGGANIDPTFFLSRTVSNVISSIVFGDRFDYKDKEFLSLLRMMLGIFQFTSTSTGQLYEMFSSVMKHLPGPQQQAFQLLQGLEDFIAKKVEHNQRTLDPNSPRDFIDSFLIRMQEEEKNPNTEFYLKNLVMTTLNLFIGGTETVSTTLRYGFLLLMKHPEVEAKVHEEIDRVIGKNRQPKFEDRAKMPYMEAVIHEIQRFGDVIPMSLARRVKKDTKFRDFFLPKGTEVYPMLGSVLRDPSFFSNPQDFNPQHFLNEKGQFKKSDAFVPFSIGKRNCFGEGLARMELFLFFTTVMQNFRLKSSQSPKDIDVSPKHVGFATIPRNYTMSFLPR
Sequence of human Caspase 5 (CASP5), CASP5 (gene 838) (P51878 whole entry, looked up): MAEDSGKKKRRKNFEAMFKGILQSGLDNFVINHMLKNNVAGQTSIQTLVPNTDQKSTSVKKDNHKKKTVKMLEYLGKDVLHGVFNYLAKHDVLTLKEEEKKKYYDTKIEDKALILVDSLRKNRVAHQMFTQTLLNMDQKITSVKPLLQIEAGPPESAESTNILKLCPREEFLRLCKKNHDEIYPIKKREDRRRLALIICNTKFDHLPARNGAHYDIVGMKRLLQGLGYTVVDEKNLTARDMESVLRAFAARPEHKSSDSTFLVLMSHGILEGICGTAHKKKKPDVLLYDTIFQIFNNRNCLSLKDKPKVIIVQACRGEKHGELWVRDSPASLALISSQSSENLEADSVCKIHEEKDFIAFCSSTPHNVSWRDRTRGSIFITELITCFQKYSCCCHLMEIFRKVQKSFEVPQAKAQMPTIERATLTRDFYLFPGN
Sequence of E-selectin (Homo sapiens) (P16581 whole entry, looked up): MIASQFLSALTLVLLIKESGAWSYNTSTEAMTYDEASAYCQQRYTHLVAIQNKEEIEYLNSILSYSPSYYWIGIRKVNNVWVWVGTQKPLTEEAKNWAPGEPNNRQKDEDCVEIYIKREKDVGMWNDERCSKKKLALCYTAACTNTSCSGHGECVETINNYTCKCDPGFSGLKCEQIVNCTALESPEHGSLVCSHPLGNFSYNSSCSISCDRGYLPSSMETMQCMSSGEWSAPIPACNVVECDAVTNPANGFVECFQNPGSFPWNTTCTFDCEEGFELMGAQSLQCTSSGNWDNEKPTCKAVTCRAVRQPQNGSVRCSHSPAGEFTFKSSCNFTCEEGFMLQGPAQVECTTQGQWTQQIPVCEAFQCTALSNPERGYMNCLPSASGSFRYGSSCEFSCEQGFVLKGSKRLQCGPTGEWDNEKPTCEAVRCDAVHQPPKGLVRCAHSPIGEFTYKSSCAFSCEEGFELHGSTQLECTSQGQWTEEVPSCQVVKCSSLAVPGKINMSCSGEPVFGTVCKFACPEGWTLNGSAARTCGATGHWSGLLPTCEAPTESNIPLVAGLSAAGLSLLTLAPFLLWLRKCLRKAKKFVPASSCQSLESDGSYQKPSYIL
Sequence of human CYP19A1, CYP19A1 (gene 1588) (P11511 whole entry, looked up): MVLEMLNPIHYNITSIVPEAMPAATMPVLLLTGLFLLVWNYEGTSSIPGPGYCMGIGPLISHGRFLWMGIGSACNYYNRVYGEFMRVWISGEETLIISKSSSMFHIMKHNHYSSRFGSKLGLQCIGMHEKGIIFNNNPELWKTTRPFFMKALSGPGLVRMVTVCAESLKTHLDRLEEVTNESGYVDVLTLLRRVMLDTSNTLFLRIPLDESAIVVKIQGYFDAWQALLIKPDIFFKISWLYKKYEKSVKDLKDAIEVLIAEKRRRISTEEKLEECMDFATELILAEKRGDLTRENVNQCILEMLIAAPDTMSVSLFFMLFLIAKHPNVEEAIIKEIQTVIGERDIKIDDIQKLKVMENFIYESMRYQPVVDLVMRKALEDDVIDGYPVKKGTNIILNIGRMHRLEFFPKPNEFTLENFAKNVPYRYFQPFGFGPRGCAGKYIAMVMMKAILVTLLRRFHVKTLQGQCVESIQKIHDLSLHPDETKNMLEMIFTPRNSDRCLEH
Sequence of human AKT serine/threonine Kinase 1 (AKT1), AKT1 (gene 207) (P31749 whole entry, looked up): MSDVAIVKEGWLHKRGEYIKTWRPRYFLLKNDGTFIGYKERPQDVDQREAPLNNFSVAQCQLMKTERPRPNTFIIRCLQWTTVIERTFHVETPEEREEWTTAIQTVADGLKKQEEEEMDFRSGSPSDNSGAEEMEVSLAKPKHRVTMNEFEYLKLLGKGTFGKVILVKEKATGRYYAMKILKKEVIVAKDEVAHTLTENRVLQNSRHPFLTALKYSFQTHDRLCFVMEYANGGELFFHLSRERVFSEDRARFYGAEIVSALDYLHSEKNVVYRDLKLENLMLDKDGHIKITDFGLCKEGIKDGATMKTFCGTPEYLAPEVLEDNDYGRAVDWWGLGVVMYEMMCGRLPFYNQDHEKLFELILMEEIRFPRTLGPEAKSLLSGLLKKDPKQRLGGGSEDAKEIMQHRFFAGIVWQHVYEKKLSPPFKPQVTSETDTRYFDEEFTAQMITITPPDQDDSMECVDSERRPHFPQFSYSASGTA
Sequence of human CYP2C9, CYP2C9 (gene 1559) (P11712 whole entry, looked up): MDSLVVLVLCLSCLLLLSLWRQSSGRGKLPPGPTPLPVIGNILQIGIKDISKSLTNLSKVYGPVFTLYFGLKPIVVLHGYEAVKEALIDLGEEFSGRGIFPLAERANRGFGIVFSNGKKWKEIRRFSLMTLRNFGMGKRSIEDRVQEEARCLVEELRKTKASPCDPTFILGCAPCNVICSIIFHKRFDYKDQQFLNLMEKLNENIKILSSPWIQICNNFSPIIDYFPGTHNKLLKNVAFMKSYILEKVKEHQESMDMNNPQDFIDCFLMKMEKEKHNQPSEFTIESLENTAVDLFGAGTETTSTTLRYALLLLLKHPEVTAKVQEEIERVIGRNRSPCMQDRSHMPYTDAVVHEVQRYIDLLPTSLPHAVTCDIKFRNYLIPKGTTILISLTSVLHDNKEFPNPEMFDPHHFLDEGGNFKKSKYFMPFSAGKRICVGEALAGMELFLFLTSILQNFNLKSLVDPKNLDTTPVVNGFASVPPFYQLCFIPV
Sequence of Cytochrome P450 3A4 (Homo sapiens) (P08684 whole entry, looked up): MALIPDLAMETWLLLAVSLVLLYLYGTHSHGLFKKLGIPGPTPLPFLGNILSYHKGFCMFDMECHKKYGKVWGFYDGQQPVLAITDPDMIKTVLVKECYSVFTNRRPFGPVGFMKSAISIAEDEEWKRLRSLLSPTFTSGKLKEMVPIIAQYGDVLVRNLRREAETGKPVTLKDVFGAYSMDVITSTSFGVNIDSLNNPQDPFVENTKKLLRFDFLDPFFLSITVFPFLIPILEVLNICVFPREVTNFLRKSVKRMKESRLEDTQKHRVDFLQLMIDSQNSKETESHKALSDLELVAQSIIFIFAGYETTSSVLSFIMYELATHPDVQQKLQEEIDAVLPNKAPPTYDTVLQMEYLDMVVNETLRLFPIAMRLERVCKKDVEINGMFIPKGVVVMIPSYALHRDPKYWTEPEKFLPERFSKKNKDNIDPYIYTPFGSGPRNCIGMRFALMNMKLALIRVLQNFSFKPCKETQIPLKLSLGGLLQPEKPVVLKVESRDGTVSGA
Sequence of Caspase-3 (Homo sapiens) (P42574 whole entry, looked up): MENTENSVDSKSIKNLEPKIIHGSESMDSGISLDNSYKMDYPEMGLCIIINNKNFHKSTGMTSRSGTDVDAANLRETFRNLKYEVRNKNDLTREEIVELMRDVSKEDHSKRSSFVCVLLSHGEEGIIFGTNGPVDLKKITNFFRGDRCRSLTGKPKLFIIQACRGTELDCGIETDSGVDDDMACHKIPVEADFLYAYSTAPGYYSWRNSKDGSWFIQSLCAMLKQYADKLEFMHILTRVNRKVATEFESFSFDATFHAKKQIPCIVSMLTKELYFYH

In the case of `CC(=O)OC/C=C(\C)CCC=C(C)C`, the outcome in assay [1], in assay [2], in assay [3], in assay [4], in assay [5] and in assay [6] was inactive.

Consider `Clc1cc(Cl)c(Cl)cc1Cl`, for which the outcome in [1], in assay [2], in assay [3], in assay [4] and in [5] was inactive.

For the compound `CC(C)c1ccc(C(=O)N=C(N)N)cc1S(C)(=O)=O`, the outcome in [1], in assay [2], in [3], in assay [4], in assay [5] and in assay [6] was inactive.

Usually AC50 stands for the concentration at which the activity in the assay is half-maximal. Consider `CN1CCN(Cc2cc(-c3ccc4[nH]c(=O)oc4c3)co2)[C@@H](c2ccc(F)cc2)C1`, for which the AC50 in [1] is 11.2 µM (active); in [3], 28.1 µM (active); in assay [4], 9.71 µM (active); in [5], 30.7 µM (active). For the same compound, the outcome in assay [2], in assay [6] and in [7] was inactive.

In the case of `Cc1cccc(Nc2cc(Cl)nc(SCC(=O)O)n2)c1C`, the outcome in [1], in assay [2], in [3], in assay [4], in assay [5] and in assay [6] was inactive.

Turning to `O=[N+]([O-])C(CO)(CO)CO`, the result in assay [1], in assay [2], in assay [3], in assay [4] and in assay [6] was inactive. Further, in assay [5], the AC50 was 17.8 µM (active).

With `Cc1c(C(=O)O)c(O)cc2c1C(=O)c1c(O)c([C@@H]3O[C@H](CO)[C@@H](O)[C@H](O)[C@H]3O)c(O)c(O)c1C2=O`, the outcome in assay [1], in assay [2], in [3], in assay [4], in assay [5] and in [6] was inactive. For the same compound, the outcome in assay [8], in [7] and in [9] was inactive.

Regarding `NS(=O)(=O)c1cc2c(cc1Cl)NCNS2(=O)=O`, the result in assay [1], in [2], in assay [3], in assay [4], in assay [5] and in assay [6] was inactive.

Regarding `CC1(C)CC(N=C=O)CC(C)(CN=C=O)C1` (configuration not stated), the result in [1], in [2], in [3], in assay [4], in assay [5] and in assay [6] was inactive. Moreover, the call in [10] and in assay [9] was inactive.

Consider `O=C(N[C@@H](Cc1ccccc1)[C@@H](O)C(=O)N1C[C@@H](O)[C@@H](O)C1)c1cc2cc(Cl)ccc2[nH]1`, for which the outcome in assay [1], in assay [2], in [3], in assay [4], in assay [5] and in [6] was inactive. In addition, in assay [10], the call was inactive.

`Cc1ccc(C)c(O)c1C`: the outcome in [1], in [2], in assay [3], in [4], in [5] and in assay [6] was inactive. For the same compound, the outcome in assay [11] was inactive.

As to `NCC1(Cc2noc(=O)[nH]2)CCCCC1`, the outcome in [1], in assay [2], in assay [3], in assay [4], in [5] and in assay [6] was inactive.

For the compound `Nc1ccc(S(=O)(=O)c2ccc(N)cc2)cc1`, the outcome in assay [1], in assay [2], in [3], in assay [4], in [5] and in assay [6] was inactive.

In the case of `CCCCN(CCCC)CCCC`, the result in [1], in assay [2], in assay [3], in assay [4], in [5] and in [6] was inactive.

With `CCNc1cccc(C)c1`, the outcome in assay [1], in assay [2], in [3], in assay [4], in [5] and in assay [6] was inactive.

For the compound `Nc1ccc2c(c1)C(=O)c1ccccc1C2=O`, the result in [1], in assay [2], in assay [3], in assay [4], in assay [5] and in assay [6] was inactive. Moreover, the result in [11], in assay [12] and in assay [13] was inactive. Further, the figures for the concentration at half-maximal activity (AC50) in assay [10] and in [14] were 4.65 µM (active) and 2.16 µM (active), respectively.

In the case of `COc1ccc(S(=O)(=O)N2C(=O)[C@@](c3ccccc3OC)(N3C[C@H](O)C[C@H]3C(=O)N(C)C)c3cc(Cl)ccc32)c(OC)c1`, the half-maximal activity concentration (AC50) was 20 µM (active) in assay [1]; 20 µM (active) in assay [4]; 29.4 µM (active) in assay [5]; 29.7 µM (active) in [6]; 4.57 µM (active) in assay [16]; 6.95 µM (active) in [7]. Moreover, the result in assay [2], in [3] and in [15] was inactive.

Consider `CC(=O)Oc1ccccc1C(=O)O`, for which the result in assay [1], in assay [2], in [3], in [4], in assay [5] and in assay [6] was inactive.

For `CC1=C(/C=C/C(C)=C/C=C/C(C)=C/CO)C(C)(C)CCC1`, the AC50 in [1] was 12.8 µM (active); in assay [5], 26.1 µM (active); in [17] it was 18.2 µM (active); in assay [9], 39.9 µM (active). Also, the outcome in assay [2], in assay [3], in assay [4], in assay [6], in assay [11] and in assay [7] was inactive. Moreover, the compound was classed as inactive in [13].

Take `Cc1nc(-c2ccc3c(c2)CCN(CCC2CCC(NC(=O)/C=C/c4ccc(F)cc4)CC2)CC3)no1` (configuration not stated): the result in [1], in assay [2], in [3], in assay [4], in [5] and in [6] was inactive. Besides, the compound was called inactive in assay [8] and in [18].
